Compound activity as filed in PubChem.
A selection: hits, their analogues and other compounds. The true share with any hit is near 3%.
Nrf2 activator – activates Nrf2 signaling. AREc32 ARE-luciferase reporter (MCF7-derived line), luminescence, 24 h. Potency, µM (highest dose often 46.1 µM), without a hit: at the top dose activation, usual class: activators. 410,000 tested, 0.31% active; note: potency is the fitted concentration of half-maximal effect; % of control where 0% means no effect; nearly all actives have a fitted effect of over 65% in size
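Quantitative high-throughput format: AREc32 reporter cells, 1000 per well, received compound by pin transfer and were incubated 24 hr at 37 deg C, 5% CO2, before Steady-Glo luminescence detection.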
D3 antag – blocks the human D3 dopamine receptor | D3R cells, DiscoveRx beta-arrestin luminescence, antagonist mode; stronger effect = lower value | 360,000 tested, 2.5% active | max response, negative = inhibition, % | AID 652054; in the data active = max response below about -50%; inconclusive = no clear call, values can overlap the other calls; note: % is set by controls: 0 for no effect and ±100 for the full control effect
Target sequence (P35462 whole entry, looked up): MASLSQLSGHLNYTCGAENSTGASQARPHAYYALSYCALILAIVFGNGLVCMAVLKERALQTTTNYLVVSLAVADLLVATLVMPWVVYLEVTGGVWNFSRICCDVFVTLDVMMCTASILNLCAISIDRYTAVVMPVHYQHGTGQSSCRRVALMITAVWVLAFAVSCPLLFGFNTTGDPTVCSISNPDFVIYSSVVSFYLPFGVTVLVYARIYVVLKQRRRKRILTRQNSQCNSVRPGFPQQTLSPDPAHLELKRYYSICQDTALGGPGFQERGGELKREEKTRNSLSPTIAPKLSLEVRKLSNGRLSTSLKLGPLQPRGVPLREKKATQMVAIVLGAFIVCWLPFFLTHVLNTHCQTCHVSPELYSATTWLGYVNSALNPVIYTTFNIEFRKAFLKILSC
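Cells plated overnight at 1500 cells/well, then exposed to library compounds with dopamine controls for 90 minutes at 37 degrees C. DiscoveRx reagent added for 30–60 minutes at room temperature; luminescence read, quantitative HTS format.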
Glioma ERSR ind – inducers of ER stress response in human glioma cells; U87-MG GRP78 promoter luciferase reporter, 16 h; Potency, µM, for the others: at the highest dose activation, most hits filed as activators; 420,000 tested, 0.02% active; AID 602332; note: potency is the fitted concentration of half-maximal effect; series mostly up to about 76 µM; % of control where 0% means no effect; nearly all actives have a fitted effect of over 35% in size
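Stably transfected U87-MG glioma cells carrying a GRP78-based luciferase sensor; 16 h compound incubation. Luminescence end-point read 10 min after Bright-Glo addition at room temperature.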
D3 ag – D3 dopamine receptor (human) agonism. P35462. max activation, %. 410,000 tested, 0.58% active. D3R DiscoveRx beta-arrestin cells, luminescence, 90 min. AID 652048; in the data active = max activation above about 30%; note: 0% is about no effect
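Cells at 1500/well, incubated overnight, then treated with pinned compounds (dopamine as control) for 90 min at 37 degrees C. DiscoveRx reagent added for 30 - 60 minutes at room temperature; luminescence read.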
The depositor's hits bear a star; ? = inconclusive; . = not tested or not shown; ! = not active in a repeat; [ ] = another dose, or the depositor's remark. Unless noted, calls come from the whole dose curve; as a rule, active = well fitted curve in the direction sought with a large enough effect; inconclusive = small, poorly fitted or top-dose-only effect, or another doubt; inactive = no such curve, though single readings can be large; an effect the other way counts as inactive or inconclusive.

SMILES | Nrf2 activator | D3 antag | Glioma ERSR ind | D3 ag
CCN(CCN(C)Cl)/[N+]([O-])=N/Oc1ccc([N+](=O)[O-])cc1[N+](=O)[O-] | . | . | -11.8% | .
Cc1cccc(C)c1C(OCCN(C)C)C1CCCCC1 (configuration not stated) | 0.2% | -89.3* | -5.2% | 16.5
COCC(=O)Nc1cc(C(=O)NC2Cc3ccccc3C2)cc2nc(-c3cccnc3)n(C)c12 | . | . | -1.5% | .
COc1ccc(CN2CCOc3c(cc(-c4cccc(OC)n4)cc3OC)C2)c(O)c1 | . | . | -6.7% | .
Cc1ccc(N2CCN(CC(O)COc3cccc(C)c3)CC2)cc1 (configuration not stated) | -0.8% | ? | -1.6% | 1.1
Cc1ccc(Nc2ncnc3c2nnn3Cc2ccccc2)cc1 | 9.7% | 5.1 | 0.4% | 30.1*
O=C(Nc1cccc(Cl)c1)Nc1nnc(CC2=CCCCC2)s1 | 0.5% | 13.7 | 2.9% | 33.4*
Cc1ccsc1C(=O)Nc1nnc(-c2ccco2)o1 | 2.5% | -65.1* | 6.7% | -3.6
c1coc(-c2nnc3n2C2(CCCC2)Cc2ccccc2-3)c1 | -0.5% | -15.2 | 3.8% | -2.4
CSc1nc(=O)n(CCC#N)nc1SC | -0.2% | -65.0* | -8.5% | -16.1
CC[C@@H](C)[C@@H](CO[C@@H](Cc1ccccc1)C(=O)N[C@@H](CCS(C)(=O)=O)C(=O)OC(C)C)NC[C@@H](N)CS | . | . | -1.2% | .
CCOC(=O)c1c(C)oc2ccc(OCc3cc(C(=O)OC)oc3C)cc12 | 0.3% | 38.5 | -3.7% | 32.9*
Cn1c(=O)c(=O)n(C)c2cc(S(=O)(=O)N3CCCC3C(=O)Nc3cccc(F)c3)ccc21 (configuration not stated) | -1.4% | . | -3.3% | -9.3
CCCCCCC(O)C/C=C/CCCCCCCC(=O)O (configuration not stated) | . | . | -2.5% | .
O=C(NC1CCCCC1)c1cc2ccccc2cc1O | 2.3% | -1.2 | 0.6% | 2.4
CCOc1ccc(/C=C2\SC(=O)N(CCNC(=O)C3COc4ccccc4O3)C2=O)cc1OC (configuration not stated) | 0.8% | 105.0 | 1.3% | 49.7*
CCN(CC)CCN1C(=O)/C(=C\c2ccc(Cl)c([N+](=O)[O-])c2)SC1=Nc1ccc(OC)cc1 | -1.9% | -101.9* | -13.0% | -26.1
CC[C@@H](C)[C@@H](N)C1=N[C@H](C(=O)N[C@@H](CC(C)C)C(=O)N[C@@H](CCC(=O)O)C(=O)N[C@@H](C(=O)N[C@@H]2CCCCNC(=O)[C@@H](CC(N)=O)NC(=O)[C@@H](CC(=O)O)NC(=O)[C@@H](Cc3cnc[nH]3)NC(=O)[C@@H](Cc3ccccc3)NC(=O)[C@@H]([C@H](C)CC)NC(=O)[C@@H](CCCN)NC2=O)[C@@H](C)CC)CS1 | . | . | . | 15.8
COCCNC(=O)C1CCCN(C(=O)c2ccnc(Cl)c2)CC1 (configuration not stated) | 0.4%[9.22 µM] | 16.2 | -2.5% | 3.9
Cc1cc(=O)oc2cc(OCC(O)CN3CCc4ccccc4C3)ccc12 (configuration not stated) | 3.7% | -55.0* | 3.6% | -22.1
COc1cc(OC)c(OC)cc1CN1CCCC(c2[nH]ncc2-c2cccc(C(F)(F)F)c2)C1 (configuration not stated) | . | . | -2.2% | .
O=C(C[n+]1cccc2cccc(O)c21)c1ccc(F)cc1 | . | . | -4.3% | .
C=C1CC2C3CCC4=CC(=O)C=C[C@]4(C)[C@@]3(F)[C@@H](O)C[C@]2(C)[C@@]1(O)C(=O)COC(C)=O (some centres not stated) | . | . | . | -7.3
CC(=O)c1ccccc1-c1ccc2c(c1)CC(CNC(=O)C[C@@H]1C[C@@H](C)NC(=S)N1)O2 (some centres not stated) | . | . | 4.3% | .
CC(C(=O)O)c1ccc2c(c1)Cc1cccnc1O2 (configuration not stated) | . | . | -4.1% | 3.0
SMILES | Nrf2 activator | D3 antag | Glioma ERSR ind | D3 ag
O=[N+]([O-])c1cc(Cl)cc(/C=N\Nc2ccccn2)c1O | 0.1% | -106.2* | -2.2% | -34.1
Cc1ccc(C)c(N)c1 | -0.2% | -0.7 | -5.1% | -8.7
O=[N+]([O-])c1ccc(S(=O)(=O)N2CCN(C3CCN(Cc4ccccc4)CC3)CC2)cc1 | -0.6% | ? | -7.0% | -6.7
COc1cc(O)c(C(CCN2CCCC(C)C2)c2ccc3c(c2)OCO3)c(OC)c1 (configuration not stated) | 4.9% | -67.8* | -5.7% | -48.7
CCN(CC)CCNC(=O)CCc1c(C)nc2c(c(C)nn2-c2ccc(C)cc2)c1C | 6.2% | -50.3* | -5.2% | -9.5
CCC1Nc2ncnc(N3CCN(c4ccccn4)CC3)c2N(Cc2ccc(Cl)cc2)C1=O (configuration not stated) | 7.4% | -103.7* | -5.6% | -54.1
COC(=O)[C@H](CCCN=C(N)N)NC(=O)CCCc1c(-c2ccccc2)[nH]c2c(F)cc(F)cc12 | . | . | -4.6% | .
CCCN1CCC(N(CCc2ccccc2)Cc2ccccc2)CC1 | -1.8% | -96.6* | -2.4% | -4.8
O=C(Cn1c(=O)n2nc(-c3cccc(F)c3)nc2c2ccccc21)NCc1ccc(Cl)cc1 | 11.3% | . | -4.5% | -7.4
CCOC(=O)c1cc(-c2csc(-c3ccc(C(C)(C)C)cc3)n2)on1 | -0.1% | 6.3 | -5.2% | 31.8*
NC(=O)c1ccc(Cc2ncc(C(F)(F)F)cc2Cl)s1 | 0.3% | 0.0 | -2.3% | -2.2
CC(=O)c1cccc(CN2CCN(Cc3ccc(F)cc3)C(CCO)C2)c1 (configuration not stated) | 2.7% | ? | -1.9% | -3.9
Cc1ccc(C(=O)NC2CC3CCCC(C2)N3Cc2ccccc2)cc1 (configuration not stated) | 2.4% | -79.7* | -1.4% | -29.6
CCOc1cc(-c2ccc(OC(=O)c3ccccc3F)cc2)cc(=O)c2c(C)oc(C)c12 | 0.0% | . | -3.1% | -10.9
COc1ccc(C(CNC(=O)c2cccc(S(=O)(=O)N3CCCC(C)C3)c2)N(C)C)cc1 (configuration not stated) | 2.0% | -65.0* | 1.8% | -27.0
CCCCN(CC)CCNC(=O)c1cc2c(=O)n(C)c3ccccc3c2n1C | 9.0% | -72.8* | -5.4% | -17.4
Cc1ccccc1N1C(=O)CC(Sc2nnc(-c3ccccc3)o2)C1=O (configuration not stated) | -1.2% | -78.9* | -17.1% | -11.1
C[C@]12CC[C@@H]3c4ccc(O)cc4CC[C@H]3[C@@H]1CC[C@@H]2OC(=O)CCC1CCCC1 | 0.5% | 72.0 | 3.4% | 44.8*!
COc1ccc(Nc2nc(C)nc3sc4c(c23)CCC4)cc1O | 6.31µM* | 2.7 | -6.8% | 19.3
NCCNCCNCCN | -0.2% | 24.0 | -1.5% | 36.0*!
